According to PubChem BioAssay (Tox21):
Results filed as inconclusive are left out. Active and inactive are the calls of the source. Unless noted, calls follow the shape of the dose curve; as a rule, active = well fitted curve in the direction sought with a large enough effect in the repeat runs; inconclusive = weak or mixed curves; inactive = no such curve, though single readings can be large; an effect the other way counts as inactive or inconclusive.

Assays:
[1] = qHTS assay for small molecules that induce genotoxicity in human embryonic kidney cells expressing luciferase-tagged ATAD5 (AID 651632); also: nearly all actives have a fitted effect of over 15% in size
Outline: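 Quantitative HTS in HEK293T expressing luciferase-tagged ATAD5, whose levels rise upon DNA damage. Exposure ran 16 hr at 37C and 5% CO2, with luminescence read 30 min after Amplite addition at room temperature.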

[2] = qHTS assay for small molecule agonists of the p53 signaling pathway - cell viability (AID 651633; calls by dose curve;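 also: p53RE-bla HCT reporter cells with a stable beta-lactamase p53 reporter; series mostly up to about 83 µM; nearly all actives have a fitted effect of over 30% in size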)
Outline: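 p53RE-bla cells, seeded at 4,000 per well and rested 5 h at 37 C/5% CO2, received compounds in DMSO for 16 h at 37 C. CellTiter-Glo was then added, and luminescence was read after 30 min at room temperature to gauge cytotoxicity.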

[3] = qHTS assay for small molecules that induce genotoxicity in human embryonic kidney cells expressing luciferase-tagged ATAD5 - cell viability (AID 651634; calls by dose curve; also: nearly all actives have a fitted effect of over 25% in size)
Outline: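 After 15.5 hr incubation with compound at 37C, 5% CO2, HEK293T ATAD5-luciferase cells received CellTiter-Fluor reagent; fluorescence intensity was quantified following 30 min at 37C.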

[4] = qHTS assay for small molecule disruptors of the mitochondrial membrane potential - cell viability (AID 720634; calls by dose curve;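 also: human HepG2 liver cancer cells; series mostly up to about 83 µM; nearly all actives have a fitted effect of over 20% in size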)
Outline: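 ATP-based luminescent viability readout (CellTiter-Glo, 30 min, room temperature) in HepG2 cells multiplexed with the m-MPI membrane potential dye; compound exposure lasted 1 hr at 37 C.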

[5] = qHTS assay for small molecule disruptors of the mitochondrial membrane potential (AID 720635); also: potency is read from the fitted curve at half-maximal effect
Outline: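 HepG2 cells (2,000/well) attached overnight at 37C, then took compound for 1 hr at 37C, 5% CO2. Mito-MPS dye was added for 30 min; fluorescence was read at 490/535 nm (monomers) and 540/590 nm (aggregates).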

[6] = qHTS assay to test for compound auto fluorescence at 590 nm (red) in HepG2 cells (AID 720674)
Outline: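 Rose Bengal sodium served as the red fluorophore standard. HepG2 monolayers (overnight attachment, MEM with 10% FBS) were exposed to test compounds for 1 hr at 37 C and read at Ex 540/Em 590 nm.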

[7] = qHTS assay to test for compound auto fluorescence at 535 nm (green) in HepG2 cells (AID 720675)
[8] = qHTS assay to test for compound auto fluorescence at 460 nm (blue) in HEK293 cells (AID 720678)
Outline: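 Cells were seeded and left to adhere for 4-5 hr at 37C. Compounds were then pin-transferred. After an overnight incubation at 37C under 5% CO2, intrinsic fluorescence at 405/460 nm was measured and referenced to triamterene.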

[9] = qHTS assay to test for compound auto fluorescence at 590 nm (red) in HEK293 cells (AID 720679)
Outline: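 Each well held 2,000 HEK293 cells in medium containing 10% dialyzed FBS. Following 4-5 hr attachment at 37C, 23 nL test compound or DMSO was added; plates sat overnight, and red fluorescence (540/590nm) was recorded.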

[10] = qHTS assay to test for compound auto fluorescence at 460 nm (blue) in HEK293 cell free culture (AID 720681)
Outline: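 Test compounds were pinned into cell-free culture medium (DMEM with 10% FBS) and fluorescence was read directly at Ex/Em 405/460 nm. Signals were expressed as fluorescence equivalents of triamterene, with DMSO vehicle as control.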

[11] = qHTS assay to test for compound auto fluorescence at 535 nm (green) in HEK293 cell free culture (AID 720682)
Outline: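 Green-label autofluorescence (485 nm excitation, 535 nm emission) measured on compound added to cell-free culture medium (DMEM, 10% FBS). Output is expressed relative to fluorescein.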

[12] = qHTS assay to test for compound auto fluorescence at 590 nm (red) in HEK293 cell free culture (AID 720683)
Outline: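 Tox21 10K library compounds were pinned into cell-free DMEM with 10% FBS and fluorescence was read at excitation 540 nm. Activity is expressed as Rose Bengal sodium equivalency.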

[13] = qHTS assay to test for compound auto fluorescence at 590 nm (red) in HepG2 cell free culture (AID 720684)
Outline: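 Ex 540 / Em 590 nm read of compound in cell-free MEM (10% FBS). Rose Bengal sodium reference.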

[14] = qHTS assay to test for compound auto fluorescence at 460 nm (blue) in HepG2 cell free culture (AID 720685)
Outline: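 Cell-free plates of MEM plus 10% FBS received 23 nL compound or DMSO vehicle; blue-channel (405/460 nm) intensity scored against triamterene as reference fluorophore.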

[15] = qHTS assay to test for compound auto fluorescence at 460 nm (blue) in HepG2 cells (AID 720687)
Outline: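 Cells (2,000/well in MEM with 10% FBS) attached overnight at 37 C, then were exposed to compound or DMSO for 1 hr at 37 C, 5% CO2. Fluorescence read at Ex/Em 405/460 nm, expressed as triamterene-equivalent signal.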

[16] = target: Glucocorticoid receptor (Homo sapiens) (UniProt P04150); experiment: qHTS assay to identify small molecule agonists of the glucocorticoid receptor (GR) signaling pathway (AID 720691; active = well fitted activation curve with a large enough effect in the signal ratio in the repeat runs, not every such curve was filed as active; the % refers to the signal ratio; also: potency is read from the fitted curve at half-maximal effect)
Sequence of Glucocorticoid receptor (Homo sapiens) (P04150 whole entry, looked up): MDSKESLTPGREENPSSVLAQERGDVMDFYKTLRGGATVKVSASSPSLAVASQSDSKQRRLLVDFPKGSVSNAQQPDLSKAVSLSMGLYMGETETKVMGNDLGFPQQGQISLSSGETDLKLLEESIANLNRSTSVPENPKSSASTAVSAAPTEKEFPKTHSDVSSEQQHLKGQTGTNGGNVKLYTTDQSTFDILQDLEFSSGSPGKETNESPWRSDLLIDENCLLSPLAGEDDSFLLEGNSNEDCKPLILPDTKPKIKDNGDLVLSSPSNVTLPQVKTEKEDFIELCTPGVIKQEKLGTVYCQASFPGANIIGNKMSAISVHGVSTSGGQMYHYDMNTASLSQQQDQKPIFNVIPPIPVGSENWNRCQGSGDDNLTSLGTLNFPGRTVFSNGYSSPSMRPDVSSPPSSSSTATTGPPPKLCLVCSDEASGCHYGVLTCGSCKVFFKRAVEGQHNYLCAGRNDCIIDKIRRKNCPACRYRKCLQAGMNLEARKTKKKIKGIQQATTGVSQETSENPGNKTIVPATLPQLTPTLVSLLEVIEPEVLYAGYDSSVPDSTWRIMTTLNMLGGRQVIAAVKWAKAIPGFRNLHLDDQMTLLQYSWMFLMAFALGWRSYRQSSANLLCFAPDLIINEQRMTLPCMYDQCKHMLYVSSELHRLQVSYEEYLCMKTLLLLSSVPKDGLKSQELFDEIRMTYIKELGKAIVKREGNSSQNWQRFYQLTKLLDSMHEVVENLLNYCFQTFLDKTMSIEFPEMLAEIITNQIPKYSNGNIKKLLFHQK
Outline: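 Cells: GR-bla HeLa, endogenous GR with stably integrated GRE-beta-lactamase reporter. Treatment 18 h, 37 C, compounds delivered in DMSO. Detection via LiveBLAzer B/G FRET substrate, 2 h RT, fluorescence intensity.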

[17] = qHTS assay to test for compound auto fluorescence at 535 nm (green) in HEK293 cells (AID 720680)
[18] = qHTS assay to test for compound auto fluorescence at 535 nm (green) in HepG2 cell free culture (AID 720686)
[19] = target: Glucocorticoid receptor (Homo sapiens) (UniProt P04150); experiment: qHTS assay to identify small molecule antagonists of the glucocorticoid receptor (GR) signaling pathway (AID 720692; active = well fitted inhibition curve with a large enough effect in the signal ratio in the repeat runs, not every such curve was filed as active; the % refers to the signal ratio)
Outline: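 Quantitative HTS in antagonist format: HeLa cells expressing endogenous GR and a stably integrated GRE-bla reporter, stimulated with 5 nM dexamethasone (final) alongside test compounds for 18 h.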

[20] = qHTS assay for small molecule agonists of the p53 signaling pathway (AID 651631; calls by dose curve; also: nearly all actives have a fitted effect of over 15% in size)
Outline: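 HCT-116 cells carrying a beta-lactamase reporter under p53 response elements were dosed with compound for 16 h at 37 °C. LiveBLAzer B/G FRET substrate was then added for 2 h at room temperature, and fluorescence intensity was read to detect pathway agonism.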
% is scaled to controls: 0 for no effect and ±100 for the full control effect.

NC(=O)CC[C@@H](N)C(=O)O
inactive: Potency [1] | outcome [2] | outcome [3] | outcome [4] | Potency [5] | outcome [6] | outcome [7] | outcome [8] | outcome [9] | outcome [10] | outcome [11] | outcome [12] | outcome [13] | outcome [14] | outcome [15] | Potency [16]

CCCCCC(CC)OC(=O)CCCOc1ccc(Cl)cc1Cl (stereo not given)
inactive: Potency [1] | outcome [2] | outcome [3] | outcome [4] | Potency [5] | outcome [6] | outcome [7] | outcome [8] | outcome [9] | outcome [17] | outcome [10] | outcome [11] | outcome [12] | outcome [13] | outcome [14] | outcome [18] | outcome [15] | outcome [19]

CC(=O)OC/C=C(/C)CCC=C(C)C
inactive: Potency [1] | outcome [2] | outcome [3] | outcome [4] | Potency [5] | outcome [6] | outcome [7] | outcome [8] | outcome [9] | outcome [10] | outcome [11] | outcome [12] | outcome [13] | outcome [14] | outcome [15] | outcome [19]

O=c1c(O)c(O)c1=O
inactive: Potency [20] | outcome [2] | outcome [3] | outcome [4] | Potency [5] | outcome [6] | outcome [7] | outcome [8] | outcome [9] | outcome [17] | outcome [10] | outcome [11] | outcome [12] | outcome [13] | outcome [18] | outcome [15] | Potency [16] | outcome [19]

CC(=O)SC[C@@H](C)C(=O)N1CCC[C@H]1C(=O)N[C@@H](Cc1ccccc1)C(=O)O
inactive: Potency [20] | Potency [1] | outcome [2] | outcome [3] | outcome [6] | outcome [8] | outcome [9] | outcome [11] | outcome [13] | outcome [18] | outcome [15]

CC(C)(C)OC=O
inactive: Potency [20] | Potency [1] | outcome [2] | outcome [3] | outcome [6] | outcome [8] | outcome [9] | outcome [17] | outcome [10] | outcome [11] | outcome [13] | outcome [14] | outcome [18] | outcome [15] | outcome [19]

c1cc2ccc3ccc4ccc5cccc6c(c1)c2c3c4c56
active: Potency [16] 1.95 µM
inactive: activation [1] 2.87% [at 3.63 µM] | activity change, negative = cytotoxicity [2] 10.5% [at 3.63 µM] | activity, negative = cytotoxicity [3] 31.3% [at 3.63 µM] | activity change, negative = cytotoxicity [4] 7.58% [at 3.63 µM] | ratio activity, negative = MMP loss [5] 16.7% [at 3.63 µM] | fluorescence, relative to Rose Bengal [6] 0.113% [at 3.72 µM] | fluorescence, % of triamterene [8] 1.23% [at 3.72 µM] | fluorescence, % of fluorescent control [9] 0.132% [at 3.72 µM] | fluorescence, % of fluorescein [17] -0.0268% [at 3.72 µM] | fluorescence, % of fluorescent control [10] 1.22% [at 3.72 µM] | activity change [11] 0.0204% [at 3.72 µM] | fluorescence, % of fluorescent control [12] -0.0354% [at 3.72 µM] | fluorescence, % of Rose Bengal [13] 0.202% [at 3.72 µM] | fluorescence, % of fluorescent control [15] 2.24% [at 3.72 µM] | activity change, negative = inhibition [19] 4.22% [at 3.15 µM]

O=S(=O)(O)c1cc(I)c(O)c2ncccc12
inactive: Potency [1] | outcome [2] | outcome [3] | outcome [4] | Potency [5] | outcome [6] | outcome [7] | outcome [8] | outcome [9] | outcome [17] | outcome [10] | outcome [11] | outcome [12] | outcome [13] | outcome [14] | outcome [18] | outcome [15]

CC(=O)OCC(=O)[C@@]1(O)CC[C@H]2[C@@H]3CCC4=CC(=O)C=C[C@]4(C)[C@H]3[C@@H](O)C[C@@]21C
inactive: Potency [1] | outcome [2] | outcome [3] | outcome [4] | outcome [6] | outcome [7] | outcome [8] | outcome [9] | outcome [17] | outcome [10] | outcome [11] | outcome [12] | outcome [13] | outcome [14] | outcome [18] | outcome [15]

CC(CC(=O)Cl)CC(C)(C)C (stereo not given)
inactive: Potency [1] | outcome [2] | outcome [3] | outcome [4] | Potency [5] | outcome [6] | outcome [8] | outcome [9] | outcome [17] | outcome [10] | outcome [11] | outcome [12] | outcome [13] | outcome [14] | outcome [15]

Cc1ccc2ccccc2n1
inactive: Potency [20] | outcome [2] | outcome [3] | outcome [4] | Potency [5] | outcome [6] | outcome [7] | outcome [8] | outcome [9] | outcome [17] | outcome [10] | outcome [11] | outcome [13] | outcome [14] | outcome [18] | outcome [15]

CC(C)(C)c1ccc(N)cc1
inactive: Potency [1] | outcome [2] | outcome [3] | outcome [4] | Potency [5] | outcome [6] | outcome [7] | outcome [8] | outcome [9] | outcome [17] | outcome [10] | outcome [11] | outcome [12] | outcome [13] | outcome [14] | outcome [18] | outcome [15] | Potency [16]

CC(=O)c1ccc2ccc3ccccc3c2c1
active: Potency [5] 30.5 µM
inactive: Potency [1] | outcome [2] | outcome [3] | outcome [4] | outcome [6] | outcome [7] | outcome [8] | outcome [9] | outcome [17] | outcome [10] | outcome [11] | outcome [12] | outcome [13] | outcome [14] | outcome [18] | outcome [15]

NNC(=O)OCc1ccccc1
inactive: Potency [1] | outcome [2] | outcome [3] | outcome [4] | Potency [5] | outcome [6] | outcome [7] | outcome [8] | outcome [9] | outcome [17] | outcome [11] | outcome [13] | outcome [14] | outcome [18] | outcome [15]

CC(C)(O)c1ccc(C(C)(C)O)cc1
inactive: Potency [1] | outcome [2] | outcome [3] | outcome [4] | Potency [5] | outcome [6] | outcome [7] | outcome [8] | outcome [9] | outcome [17] | outcome [11] | outcome [12] | outcome [13] | outcome [18] | outcome [15] | Potency [16]

CC(=O)Nc1ccc(OCCOCCOc2ccc(NC(C)=O)cc2)cc1
inactive: Potency [1] | outcome [2] | outcome [3] | outcome [4] | Potency [5] | outcome [6] | outcome [7] | outcome [8] | outcome [9] | outcome [17] | outcome [10] | outcome [11] | outcome [13] | outcome [14] | outcome [18] | outcome [15] | Potency [16]

C[C@H]1COc2c(C3(N)CC3)c(F)cc3c(=O)c(C(=O)O)cn1c23
inactive: Potency [1] | outcome [2] | outcome [3] | outcome [4] | Potency [5] | outcome [6] | outcome [7] | outcome [8] | outcome [9] | outcome [17] | outcome [10] | outcome [11] | outcome [12] | outcome [13] | outcome [18] | outcome [15] | Potency [16] | outcome [19]
